Assay results published in PubChem BioAssay AID488969 (Vanderbilt High Throughput Screening Facility, 2010).
Over roughly 110,000 compounds, “z-score” has its median near -0.1; the highest 2% begin near 2. Many of the other results were omitted from the sample, so the highest values are more common in it than they were. Activity calls are given as the source filed them.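 How the source made its calls: active means z-score in the third read window above 3 or below -3; inactive means the rest.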

The compounds below were run against Metabotropic glutamate receptor 8 (Rattus norvegicus) (UniProt P70579) (assay: rat mGluR8 modulators via GIRK flux, primary screen, cell-based, thallium flux, HTS (AID 488969)). Settings: HEK293 rat mGluR8, GIRK (G protein-gated inwardly rectifying potassium channel) thallium flux, FluoZin2; at 10 µM; stronger effect = higher value; submaximal glutamate (EC20) added with thallium.
Sequence of Metabotropic glutamate receptor 8 (Rattus norvegicus) (P70579 whole entry, looked up): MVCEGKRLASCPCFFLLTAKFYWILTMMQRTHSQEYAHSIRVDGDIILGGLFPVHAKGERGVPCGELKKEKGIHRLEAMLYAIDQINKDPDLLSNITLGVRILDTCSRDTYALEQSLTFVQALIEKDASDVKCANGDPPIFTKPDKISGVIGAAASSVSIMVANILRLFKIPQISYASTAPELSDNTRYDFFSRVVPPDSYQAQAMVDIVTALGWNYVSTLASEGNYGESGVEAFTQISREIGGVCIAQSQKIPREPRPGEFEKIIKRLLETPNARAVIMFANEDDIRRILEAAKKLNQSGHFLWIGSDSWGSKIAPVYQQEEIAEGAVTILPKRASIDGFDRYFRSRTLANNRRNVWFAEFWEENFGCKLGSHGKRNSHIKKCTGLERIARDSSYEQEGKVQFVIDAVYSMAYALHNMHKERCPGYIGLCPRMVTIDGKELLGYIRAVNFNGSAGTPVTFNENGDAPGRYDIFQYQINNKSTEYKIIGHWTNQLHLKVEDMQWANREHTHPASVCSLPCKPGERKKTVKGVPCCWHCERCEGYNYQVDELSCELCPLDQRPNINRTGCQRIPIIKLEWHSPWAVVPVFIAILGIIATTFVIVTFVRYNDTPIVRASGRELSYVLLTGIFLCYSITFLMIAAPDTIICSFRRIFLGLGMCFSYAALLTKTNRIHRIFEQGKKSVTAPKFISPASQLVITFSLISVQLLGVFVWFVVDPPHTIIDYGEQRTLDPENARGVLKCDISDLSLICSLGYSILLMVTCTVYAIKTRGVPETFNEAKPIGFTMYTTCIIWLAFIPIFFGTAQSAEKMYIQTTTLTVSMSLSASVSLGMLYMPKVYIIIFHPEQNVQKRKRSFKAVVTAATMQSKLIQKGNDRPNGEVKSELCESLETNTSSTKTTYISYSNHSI

SMILES	z-score
CCCOc1c(OC)cc(Cl)cc1C1NC(=O)NC(C)=C1C(=O)NCc1ccccc1 (centres undefined)	-0.431
Cc1cc(C)n(-c2ccc(C)c(Cl)c2)n1	-0.078
CCCCOc1ccc(C(=O)N2CCC(C)CC2)cc1	-0.401
COc1ccc(-c2nnc(Nc3nc4c(OC)cccc4s3)o2)cc1	17.1 (active)
CN(C)C(=O)COc1ccc2cc(-c3ccccc3)c(=O)oc2c1	2.32
CS(=O)(=O)NCC(c1cccnc1)N1CCN(c2ccc(F)cc2)CC1 (centres undefined)	-0.636
CSc1ncc(Cl)c(C(=O)Nc2nnc(SC)s2)n1	-0.194
CN(CC(=O)Nc1ccncc1)S(=O)(=O)c1ccc(Br)cc1	-0.284
Cc1ccccc1NC(=O)NCCc1nc2ccccc2[nH]1	-0.0805
CC(C)(C)c1ccc(-c2cc(N)n[nH]2)cc1	0.498
Cc1nnn(C23CC4CC(CC(C4)C2)C3)n1	-0.708
S=C(NCC1CCCO1)Nc1ccc(Cl)cc1 (centres undefined)	0.0149
N#Cc1cccc(Oc2ccc(-c3cnc4ccccc4n3)cc2)c1C#N	0.258
COc1ccc2c(-c3ccccc3)cc(SCC(=O)N(C)C3CCS(=O)(=O)C3)nc2c1 (centres undefined)	2.36
Cc1cc(C)c2c(N=NN3CCCCC3)[nH]nc2n1	-0.0999
Cc1ccc(OCC(=O)N/N=C\c2ccncc2)c(C)c1	1.4
Cc1ccc(-c2nnc(CSc3nnc(C)s3)o2)cc1	0.552
CC1CCc2nn(CC(=O)NCCCN3CCOCC3)cc2C1 (centres undefined)	-0.0438
COc1ccc(OC)c(CCNC(=O)Cn2sc3nc(C)cc(C)c3c2=O)c1	2.22
CCCn1c(CCNC(=O)c2cccs2)nc2ccccc21	-0.594
O=C1CC(c2cccs2)Sc2nc3ccccc3n21 (centres undefined)	1.16
CCOC(=O)c1cnc2cc3c(cn2c1=O)CCCC3	0.699
Cc1c(Cl)cccc1NC(=S)NNc1ncc(C(F)(F)F)cc1Cl	0.506
O=C(CSc1nc(-c2ccccc2)cc(=O)[nH]1)N1CCc2ccccc21	9.86 (active)
CCOC(=O)Cc1csc(SCC(=O)Nc2cccc(Cl)c2)n1	0.368
COC(=O)c1c(NC(=O)COC(=O)[C@@H](NS(=O)(=O)c2ccc(C)cc2)C(C)C)sc2c1CCC2	2.02

SMILES	z-score
CCSc1nc2cc(C(=O)OC)ccc2c(=O)n1CC	0.836
COc1ccc(Cl)cc1NC(=O)c1ccco1	-0.426
Cc1ccc(Oc2cc([N+](=O)[O-])cc3c2C(=O)Nc2ccccc2O3)cc1	-0.0885
O=c1ccc(/C=C/c2ccccc2)nn1Cc1ccc(Cl)cc1Cl	0.353
FC(F)Sc1ccc(-n2cc(-c3ccccc3)[n+]3c2CCC3)cc1	-0.0431
Cc1cc(Cl)ccc1N=C1N=C(N)c2ccccc21	-1.75
CN(C)CCCNS(=O)(=O)c1ccc(N2CCC(c3ccc(Cl)cc3)=N2)cc1	2.59
CCCN1CCC(NC(=O)Nc2ccc(OC)c(OC)c2)CC1	0.00828
O=c1oc(-c2ccc(Br)o2)nc2ccccc12	5.63 (active)
CC1CC(C)CN(CCOCCSc2ccccc2)C1 (centres undefined)	0.729
Oc1c(Cl)cc(Cl)c2c1NCCC2	5.54 (active)
O=C(CCn1cccc1)NCc1ccc2c(c1)OCO2	-0.423
c1ccc(CCNc2nc(-c3cccnc3)cs2)cc1	-0.023
O=C(Nc1cc([N+](=O)[O-])ccc1F)c1cccs1	-0.0753
CCN(CC)c1ccc2cc(C=O)c(=O)oc2c1	17.6 (active)
COc1ccc(NC(=O)C(Sc2ccccc2)c2ccccc2)c(OC)c1 (centres undefined)	2.25
O=C(CC(=O)c1ccccc1)Nc1ccc2c(c1)OCCO2	-0.987
Cc1nc(NC(=O)CSc2ccc(-c3nc4ccccc4[nH]3)cn2)sc1C	-0.0534
Cc1ccccc1OCC(=O)NC(=S)Nc1ccc2c3c(cccc13)CC2	0.22
Cc1nc(CN2CCOCC2)cc(=O)[nH]1	0.197
CC(C)[C@H](NC(=O)c1ccccc1F)C(=O)Nc1nc2c(s1)CCCC2	2.3
CCC(CC)C(=O)Nc1cc(OC)c(OC)cc1C(=O)O	-0.741
Cc1ccccc1N=Nc1ccc(O)c2ncccc12	4.67 (active)
Cc1cc(C(=O)NC(=S)Nc2ccccc2N2CCCC2)ccc1[N+](=O)[O-]	0.156
COc1ccc(-c2noc(-c3ccccc3C(=O)Nc3cccnc3)n2)cc1OC	0.205
CC1CCC(NC(=O)Cn2cc3c(n2)CCCC3)CC1 (centres undefined)	2.79

SMILES	z-score
CC1=C(C(=O)OCc2ccccc2)C(c2cccnc2)n2nnnc2N1 (centres undefined)	0.152
CC1CCN(C(=O)Cn2c(=O)n(Cc3ccc4c(c3)OCO4)c(=O)c3ccccc32)CC1	-1.65
O=C(c1cc2ccccc2c(=O)o1)N1CCCC1	0.79
O=c1oc2ccccc2c(Nc2cccc3ccccc23)c1[N+](=O)[O-]	-0.861
O=C(NC(=S)NNC(=O)c1cccs1)c1ccco1	1.08
Cc1c(NC(=O)C(=O)/C=C(\O)c2ccc(Cl)cc2)c(=O)n(-c2ccccc2)n1C	2.16
COc1cccc(OCC(=O)NNC(=O)c2ccc(-c3ccccc3)cc2)c1	0.902
COc1cc(NC(=O)c2ccc(COCC(F)(F)F)cc2)cc(OC)c1OC	-0.608
O=C(COc1ccccc1F)N1c2ccccc2CCc2ccccc21	-0.375
C=C(C)Cn1c(=S)[nH]c2ccccc2c1=O	-0.0946
O=C(Cc1c(F)cccc1Cl)N1CCCC1	0.183
COc1ccc(/C=C/C(=O)NC(C)C)cc1Br	-0.339
Cc1ccccc1C(=O)NNC(=O)CCC(=O)Nc1cccc(Cl)c1C	-0.34
Cc1ccc(C(=O)NCCNc2ccc(Cl)cc2[N+](=O)[O-])o1	-0.083
O=C(NCCCn1ccnc1)Nc1ccc(Cl)cc1Cl	-0.326
CCOc1cc(CNCCSc2nnnn2C)cc(Br)c1OCc1ccccc1	2.3
CCc1ccc(C(C)NC(=O)/C=C/c2ccc(Br)cc2)cc1 (centres undefined)	-0.0914
S=c1[nH]nc(-c2ccc(Br)o2)n1Cc1ccccc1	3.42 (active)
O=C(NC(=S)Nc1ccc(CN2CCOCC2)cc1)c1cccc([N+](=O)[O-])c1	2.19
CCOC(=O)c1cc2nc(-c3ccco3)cc(C(F)(F)F)n2n1	-1.72
O=C(C(=O)N1CCCc2ccccc21)c1c[nH]c2ccccc12	0.104
COc1ccc(Cn2nnnc2C(c2ccncc2)N2CCOCC2)cc1 (centres undefined)	0.39
COc1ccccc1N1CCN(S(=O)(=O)c2cccc3nsnc23)CC1	-0.393
CC1(C)CC(c2csc(N)n2)CCO1 (centres undefined)	0.945
O=S(=O)(Cc1cc(Cl)nc(-c2ccccc2)n1)c1ccccc1	-0.303
CSc1nc2cc(Cl)ccc2s1	-0.233

SMILES	z-score
COC(=O)c1cc(-c2ccccc2)on1	-1.87
COc1ccc(N2CCN(CC(=O)Nc3ccc(-n4cnnn4)cc3)CC2)cc1	1.05
COc1ccc(-c2cc(-n3c(C(F)(F)F)nc4ccccc43)n(CCC#N)n2)cc1	-0.215
COc1cccc(-c2cc(C(=O)N3CCN(Cc4ccccc4)CC3)no2)c1	0.395
O=C(NCCSCc1ccco1)Nc1ccc(Cl)cc1	0.159
O=C(NCc1cccs1)C1CCN(S(=O)(=O)c2cccs2)CC1	-0.232
CCOC(=O)c1c(NC(=O)c2ccco2)sc2c1CCCCC2	-0.506
CC(=O)c1c(N2CCN(C)CC2)[nH]c(-c2ccccc2)nc1=S	0.167
COc1ccccc1OCCCCCc1c(C)n[nH]c1C	-0.151
Cc1ccc(C)c(NC(=O)CS(=O)(=O)c2cn(C)c3ccccc23)c1	0.61
COc1ccccc1NC(=O)CNS(=O)(=O)c1ccccc1	-0.239
O=C(CCN1C(=O)c2ccccc2C1=O)Nc1ccc(-c2nc3ccccc3o2)cc1	-0.0516
CC(=O)NC1(c2nnnn2CCOC(=O)Nc2ccc(Cl)cc2)CCCCC1	0.0804
COc1ccc(/C=N/OCC(=O)Nc2nc3ccccc3s2)cc1	-0.132
CC(=O)c1cccc(S(=O)(=O)NCC2CCCCC2)c1	0.0227
Cc1ccc2[nH]c(=O)c3cc(C(=O)NCCN4CCN(C)CC4)sc3c2c1	0.666
CCC1CCCCN1C(=O)CSc1nc2c([nH]c3ccccc32)c(=O)n1C (centres undefined)	0.357
CC(=O)Nc1ccc(S(=O)(=O)NNC(=O)c2ccc(C)cc2)cc1	-0.161
CCOC(=O)c1c(C)nc2c(c1-c1ccc(Cl)cc1)C(=O)CC(C)(C)C2	-1.24
COc1ccc(NS(=O)(=O)c2ccc(Br)s2)cc1OC	2.11
Cn1nc(C(F)(F)F)c2cc(NC(=O)OCC(C)(C)C)sc21	-1.03
CSc1ccc(Cc2ccc(Cl)cc2Cl)nn1	-0.154
Cc1cc(C)cc(OCC(=O)N2N=C(C(F)(F)F)CC2(O)C(C)(C)C)c1 (centres undefined)	4.9 (active)
CCOc1ccccc1N1CCN(Cc2cccc(OC)c2O)CC1	-0.0607
CC1CCC(NC(=O)Cn2c(=O)[nH]c3ccsc3c2=O)CC1 (centres undefined)	-0.274
Cc1ccccc1OCCCC(=O)Nc1nccs1	2.49
